# Hits are enriched below; roughly 2.3% of the tested compounds scored in any of these assays.
# HepG2 tox-1: HepG2 cytotoxicity, counter-screen for TGF-b inhibitors; Potency, µM (highest dose often 46.1 µM), inactives show top-dose activity change, negative = cytotoxicity, hits mostly cytotoxic; HepG2 CAGA-GFP viability, ATP luminescence, 18 h; AID 588856; actives 0.76% (n = 410,000)
#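 CellTiter-Glo luminescence gave cytotoxicity after 18 hours at 37 degrees C. The cells were HepG2 CAGA-GFP in 1% FBS DMEM, stimulated with 500 pg/mL TGF-beta after compound addition. %Activity was normalised to no-cell wells (complete cell-killing) and DMSO (no toxicity), and curves were fitted and classified.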
# ATXN viability: cell viability loss in ATXN counter-screen | S2 cells (HEK-293 line with an ATXN2-luciferase reporter) viability, CellTiter-Fluor protease fluorescence, 24 h | Potency, µM (highest dose often 56.7 µM), hits mostly cytotoxic | actives 0.49% (n = 400,000); note: nearly all actives have a fitted effect of over 40% in size
# TGFb inhibitor: blocks TGF-b signaling; HepG2 CAGA-GFP TGF-b/SMAD3 reporter, GFP fluorescence, 18 h; TGF-beta stimulated, 500 pg/mL final; Potency, µM (highest dose often 46.1 µM), for inactives: at the top dose activity, negative = inhibition, actives largely listed as inhibitors; actives 1.2% (n = 410,000); note: % is set by controls: 0 for no effect and ±100 for the full control effect; nearly all actives have a fitted effect of over 65% in size
#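 Using HEPG2 CAGA-GFP reporter cells at 1000 cells/well, we pinned test compounds, stimulated with recombinant TGF-beta (500 pg/mL final) and measured total well GFP after 18 h.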
# ATXN2 expr inh: reduces ATXN2 reporter expression in HEK-293 cells | HEK-293 ATXN2-luciferase reporter, luminescence, 24 h | Potency, µM (doses to about 57 µM), without a hit: at the highest dose activity change, negative = inhibition, actives largely listed as inhibitors | actives 0.72% (n = 360,000); note: % is set by controls: 0 for no effect and ±100 for the full control effect; nearly all actives have a fitted effect of over 55% in size
#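 ATXN2-luciferase reporter cells (luciferase flanked by upstream and downstream ATXN2 gene portions) were treated 24 h at 37 °C with compounds at up to 57 uM. SteadyGlo luminescence gave expression; GF-AFC fluorescence gave viability.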
# TGFb CAGA inh: confirmation of TGF-b signaling inhibitors in HepG2 reporter cells | shares compounds with TGFb inhibitor | HepG2 CAGA-GFP TGF-b reporter, GFP fluorescence, 18 h; cells stimulated with TGF-beta, 500 pg/mL | Potency, µM (series often up to 46.1 µM), without a hit: at the highest dose activity, negative = inhibition, actives largely listed as inhibitors | actives 63% (n = 1,600); note: % is set by controls: 0 for no effect and ±100 for the full control effect; nearly all actives have a fitted effect of over 65% in size
# HepG2 tox-2: toxic to HepG2 cells in TGF-b counterscreen | shares compounds with TGFb inhibitor | HepG2 CAGA-GFP viability, ATP luminescence, 18 h; cells stimulated with TGF-beta, 500 pg/mL | Potency, µM (titrated, usually from 46.1 µM), without a hit: at the top dose activity, negative = cytotoxicity, actives largely listed as inhibitors | actives 27% (n = 1,600) | AID 720535; note: % is set by controls: 0 for no effect and ±100 for the full control effect; nearly all actives have a fitted effect of over 70% in size
# CCL64 TGFb inh: blocks TGF-b signaling in CCL64 reporter cells; Potency, µM (top dose mostly 46.1 µM), inactives show top-dose activity, negative = inhibition, usual class: inhibitors; actives 41% (n = 1,600); AID 720536; shares compounds with TGFb inhibitor; CCL64 CAGA-GFP reporter, TGF-b stimulated, GFP fluorescence, 18 h; note: nearly all actives have a fitted effect of over 65% in size
# COP TGFb inh: validation of TGF-b inhibitors in HepG2 COP promoter reporter | shares compounds with TGFb inhibitor | HepG2 COP-GFP TGF-b reporter, GFP fluorescence, 18 h; cells stimulated by added recombinant TGF-beta | Potency, µM (titrated, usually from 46.1 µM), for the others: at the top dose activity, negative = inhibition, usual class: inhibitors | actives 3% (n = 1,600) | AID 720537; note: nearly all actives have a fitted effect of over 70% in size
# Active calls of the source: *; i = inactive; ? = inconclusive; . = no result given; ! = repeats disagree; [ ] = another dose, or the depositor's remark. Calls come from the whole dose curve; as a rule, active = well fitted curve in the direction sought with a large enough effect; inconclusive = small, poorly fitted or top-dose-only effect, or another doubt; inactive = no such curve, though single readings can be large; an effect the other way counts as inactive or inconclusive. Potency is the fitted concentration of half-maximal effect.
SMILES,HepG2 tox-1,ATXN viability,TGFb inhibitor,ATXN2 expr inh,TGFb CAGA inh,HepG2 tox-2,CCL64 TGFb inh,COP TGFb inh
C1=Cc2ccccc2/C1=C/c1ccc2c(c1)OCO2,-34%,.,3%,.,.,.,.,.
CCCNC(=O)c1cn(CC)c2cc(N3CCN(C(=O)c4ccco4)CC3)c(F)cc2c1=O,-18%,i,-2%,.,.,.,.,.
Cc1ccc(C)c(N2CCN(C(=S)Nc3ccc4nc(N5CCOCC5)cc(C)c4c3)CC2)c1,3%,i,-18%,-22%[11.3 µM],.,.,.,.
N#Cc1c(O)c2c(-c3ccc(-c4ccccc4O)cc3)csc2[nH]c1=O,.,.,.,-9%,.,.,.,.
Cc1cccc(C)c1NS(=O)(=O)c1ccc(-c2cnc(C3CC3)o2)cc1,-29%,?,4µM*,.,2.6µM*,?,0.82µM*,52%
O=C(CSc1nnc(-c2ccc(F)cc2)c2ccccc12)Nc1ccccc1,-4%,i,13µM*,38%,15µM*,-5%,-10%,-14%
CC(C)=CCNc1ncnc2c1c(C#N)cn2C1OC(CO)C(O)C1O (stereo not drawn),-26%,?,4µM*,-31%,0.73µM*,?,13%,22%
COc1ccc(-c2nc3ccc(Br)cn3c2Cc2cccc(Cl)c2)cc1OC,4%,?,13µM*,-29%,18µM*,?,?,22%
O=C(C[n+]1cccc2cc(Cl)ccc21)c1ccc2ccccc2c1,-86%,.,2%,.,.,.,.,.
C/C(=C\c1ccccc1)C(=O)NCCN1CCOCC1,1%,?,?,.,.,.,.,.
Cc1cc(C)c(S(=O)(=O)Nc2ccc3c4c(cccc24)CC3)c(C)c1,-39%,?,8.9µM*,-31%,12µM*,?,9.2µM*,33%
CCCCOC(=O)Nc1ccc(S(=O)(=O)Nc2ccc([N+](=O)[O-])cc2)cc1,-9%,i,7.9µM*,13%,?,-6%,-14%,-9%
CN1CCc2c(sc(NC(=O)c3ccc([N+](=O)[O-])o3)c2C(N)=O)C1,-94%,?,1.8µM*,?,0.58µM*,2.3µM*,?,-80%
COc1ccc(C(NC(=O)C2CCN(CCOc3ccc(Cl)cc3Cl)CC2)c2cccs2)cc1 (stereo not drawn),5µM*,?,4.5µM*,-24%,?,?,?,?
Cc1cc(NC(=O)CS(=O)(=O)c2cn(Cc3cccc(Br)c3)c3ccccc23)no1,-10%,?,10µM*,?,12µM*,-15%,?,31%
CCc1nc2ccccc2c(C(=O)OCC(=O)Nc2cccc(S(=O)(=O)NC3=NCCCCC3)c2)c1C,-22%,?,11µM*,22µM*,7.3µM*,?,?,21%
Cn1cc(C2NC(=O)c3ccccc3N2)c2ccccc21 (stereo not drawn),1%,?,-12%,11%,.,.,.,.
O=S(=O)(CCOc1ccccc1)c1nc2ccccc2[nH]1,-33%,i,16µM*,31%,6.5µM*,23µM*,16µM*,?
Cc1ccc(NC(=O)C2(c3ccc([N+](=O)[O-])cc3)CCCC2)cc1,1%,i,?,.,-28%,-9%,-10%,0%
O=C(COc1ccc2ccccc2c1)Nc1ccc(O)c(-c2nc3ccccc3o2)c1,-10%,.,4%,.,.,.,.,.
Cc1ccc2[nH]c(C(=O)N3CCc4c(cnc(C)c4CNC(=O)c4ccccc4F)C3)cc2c1,.,i,.,.,.,.,.,.
O=C(CNC(=O)c1ccc(S(=O)(=O)N2CCCC2)cc1)N/N=C/c1ccccc1Cl,26%,i,29%,-8%,.,.,.,.
COc1cc(C2C3=C(COC3=O)Oc3cc4c(cc32)OCO4)ccc1O (stereo not drawn),-4%,?,13µM*,-9%,-30%,8%,?,-17%
Cc1nc(N=C(N)N)nc2ccccc12,-1%,i,13µM*,?,16µM*,?,-1%,21%
COc1ccc(CCN(C)C(=O)c2cnn(-c3nccc(-c4ccc(C)o4)n3)c2C)cc1OC,.,i,.,.,.,.,.,.
SMILES,HepG2 tox-1,ATXN viability,TGFb inhibitor,ATXN2 expr inh,TGFb CAGA inh,HepG2 tox-2,CCL64 TGFb inh,COP TGFb inh
CC(NC(=O)C1CCOCC1)c1nnc2n1CCN(Cc1ccc3ccccc3c1)CC2 (stereo not drawn),.,i,.,.,.,.,.,.
Oc1ccc(C[C@H]2CNC(=S)N2CC2CCCN2C[C@H](Cc2ccc(O)cc2)N2C[C@H](Cc3ccccc3)N(CC3CCCCCC3)C2=S)cc1 (stereo partly drawn),-8%,i,7.9µM*,-27%,6.5µM*,-8%,10µM*,10%
O=S(=O)(Nc1cc(Sc2ncn[nH]2)c(O)c2ccccc12)c1ccccc1,3.5µM*,?,2.5µM*,?,7.3µM*,?,5.8µM*,?
O=C(NCc1cccnc1)/C(=C\c1ccc(-c2ccc(Br)cc2)o1)S(=O)(=O)c1ccccc1,-98%,14µM*,10µM*,7.1µM*,5.8µM*,3.3µM*,5.2µM*,?
O=C(C=CC#Cc1cccc(NS(=O)(=O)c2ccccc2)c1)NO,.,.,.,-55%,.,.,.,.
COc1cc2c(c(OC)c1OC)-c1ccc(SC)c(=O)cc1C(NC=O)CC2 (stereo not drawn),-34%,?,-91%,-14%,?,23µM*,?,44%
CC[C@]12c3[nH]c4ccc(OC)cc4c3CCN1C(=O)C(CC(=O)NCc1cccc(C(F)(F)F)c1)C[C@@H]2C(=O)N1CCN(C(=O)c2ccco2)CC1 (stereo partly drawn),-5%,i,?,7%,.,.,.,.

# Source: PubChem BioAssay (National Center for Advancing Translational Sciences (NCATS))
